From ChEMBL document CHEMBL3988442, “University of Dundee, Small-Polar-MMV Screening Library” (2021) come the findings set out here.

For some of these results: Measured potencies and affinities stand elsewhere.

Common to all, as to parameters: scale not given: direction of the effect not stated beside the values
Test [1] concerns the target Protein translocase subunit SecA (Escherichia coli (strain K12)) (UniProt P10408). The experiment in a line: Assay to Identify E. coli SecA ATPase Inhibitors. The format is functional. Particulars: 30 µM.
Test [2] deals with T1, Ubiquitin-activating enzyme e1, putative (Leishmania donovani (strain BPK282A1)) (UniProt E9BSI1).
T1 sequence (whole entry): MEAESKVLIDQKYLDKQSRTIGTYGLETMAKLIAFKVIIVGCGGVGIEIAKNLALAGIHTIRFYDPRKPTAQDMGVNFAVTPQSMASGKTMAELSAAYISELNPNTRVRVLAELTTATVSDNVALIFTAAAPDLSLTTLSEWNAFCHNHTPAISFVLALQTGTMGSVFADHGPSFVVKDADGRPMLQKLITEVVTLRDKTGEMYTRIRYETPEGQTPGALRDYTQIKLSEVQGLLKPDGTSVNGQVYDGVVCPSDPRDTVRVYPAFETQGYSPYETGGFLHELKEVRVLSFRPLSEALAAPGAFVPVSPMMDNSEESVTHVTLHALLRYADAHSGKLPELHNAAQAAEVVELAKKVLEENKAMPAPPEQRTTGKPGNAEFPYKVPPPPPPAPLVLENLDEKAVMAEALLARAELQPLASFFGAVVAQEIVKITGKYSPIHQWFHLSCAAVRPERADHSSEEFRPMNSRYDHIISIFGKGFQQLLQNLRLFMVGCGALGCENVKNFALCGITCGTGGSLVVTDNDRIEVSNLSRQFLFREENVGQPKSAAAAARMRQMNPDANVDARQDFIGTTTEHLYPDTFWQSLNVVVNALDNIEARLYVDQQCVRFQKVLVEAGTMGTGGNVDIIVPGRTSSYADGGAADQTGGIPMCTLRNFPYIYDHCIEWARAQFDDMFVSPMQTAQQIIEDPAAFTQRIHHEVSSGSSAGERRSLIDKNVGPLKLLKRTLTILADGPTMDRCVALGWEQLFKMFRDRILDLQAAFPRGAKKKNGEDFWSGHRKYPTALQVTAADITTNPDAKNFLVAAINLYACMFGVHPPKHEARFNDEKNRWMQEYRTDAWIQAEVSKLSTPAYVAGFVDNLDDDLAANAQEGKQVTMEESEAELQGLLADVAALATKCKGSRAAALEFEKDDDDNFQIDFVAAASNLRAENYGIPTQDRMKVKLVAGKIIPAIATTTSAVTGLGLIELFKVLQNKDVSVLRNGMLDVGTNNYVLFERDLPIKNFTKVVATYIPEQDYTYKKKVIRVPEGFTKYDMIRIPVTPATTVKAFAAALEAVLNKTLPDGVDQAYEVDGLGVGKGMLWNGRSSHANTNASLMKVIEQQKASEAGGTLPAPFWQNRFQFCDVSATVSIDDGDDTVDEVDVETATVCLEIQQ
As to the kind of experiment: Leishmania donovani Ubiquitin Activating Enzyme (LdE1). Format: functional. Conditions: 30 µM.

The target of test [3] is AMP-activated protein kinase, AMPK (Homo sapiens) (UniProt P54646+O43741+P54619+Q9UGJ0+Q9Y478+Q13131+Q9UGI9). As to the kind of experiment: AMP-dependent Kinase enzyme assay. An in vitro enzyme assay that detects ADP turnover that is directly proportional to AMPK activity. This uses naive AMPK that is activated during the assay with MK-8722. Conditions: 30 µM. The format is functional.

In test [4] the target is Sialic acid-binding Ig-like lectin 9 (Homo sapiens) (UniProt Q9Y336). As to the kind of experiment: Hs-Siglec9 ALPHAscreen SOP 20170721. Conditions: 10 µM.
Another test has as its system Trypanosoma cruzi. As to the kind of experiment: Trypanosoma cruzi phosphomannomutase and mannose-1-phosphate guanylyltransferase assay. Conditions: 10 µM. Format: functional.
Test [5] concerns the target T2, Arginase-2, mitochondrial (Homo sapiens) (UniProt P78540).
T2 sequence (whole entry): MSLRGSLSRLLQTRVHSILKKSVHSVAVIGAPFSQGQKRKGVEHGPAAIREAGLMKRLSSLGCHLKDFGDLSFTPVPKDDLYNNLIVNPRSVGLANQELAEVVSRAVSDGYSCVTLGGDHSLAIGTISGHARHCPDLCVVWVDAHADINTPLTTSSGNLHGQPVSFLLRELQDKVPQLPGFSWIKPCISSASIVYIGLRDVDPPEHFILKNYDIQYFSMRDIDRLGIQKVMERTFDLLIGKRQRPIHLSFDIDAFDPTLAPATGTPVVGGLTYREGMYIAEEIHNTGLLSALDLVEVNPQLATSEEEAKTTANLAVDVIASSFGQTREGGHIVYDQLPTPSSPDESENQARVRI
The experiment in a line: in vitro enzyme assay to detect the production of urea directly proportional to the activity of Arginase II. Note: in the data most compounds retested in dose-response had high values. The format is functional. Conditions: 33.3 µM.

Test [6] concerns the target T3, Proteasome subunit beta (Trypanosoma cruzi) (UniProt O96673).
T3 sequence (whole entry): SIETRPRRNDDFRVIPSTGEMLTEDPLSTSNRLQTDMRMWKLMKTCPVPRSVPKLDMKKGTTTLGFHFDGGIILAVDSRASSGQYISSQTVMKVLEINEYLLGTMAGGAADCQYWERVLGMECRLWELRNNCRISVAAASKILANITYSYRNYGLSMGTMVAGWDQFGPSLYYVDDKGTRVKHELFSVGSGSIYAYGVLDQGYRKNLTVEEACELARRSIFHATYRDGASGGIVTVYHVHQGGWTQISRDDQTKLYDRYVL
As to the kind of experiment: Trypanosoma cruzi proteasome chymotrypsin-like activity (TcProtChymo) assay. Note: in the data most compounds retested in dose-response had high values. Particulars: 9.37 µM. The format is functional.

The species entered for another test is Homo sapiens. As to the kind of experiment: To identify inhibition of the IFN signalling (Jak-Stat) pathway via expression of an eGFP reporter gene under the control of an IFN-stimulated response element (ISRE) containing MxA promoter. Format: functional. Particulars: 30 µM. For orientation: A reporter such as luciferase makes a cellular process visible.
In test [7] the target is T4, Tyrosyl-tRNA synthetase, putative (Trypanosoma cruzi (strain CL Brener)) (UniProt Q4DSP6).
T4 sequence (whole entry): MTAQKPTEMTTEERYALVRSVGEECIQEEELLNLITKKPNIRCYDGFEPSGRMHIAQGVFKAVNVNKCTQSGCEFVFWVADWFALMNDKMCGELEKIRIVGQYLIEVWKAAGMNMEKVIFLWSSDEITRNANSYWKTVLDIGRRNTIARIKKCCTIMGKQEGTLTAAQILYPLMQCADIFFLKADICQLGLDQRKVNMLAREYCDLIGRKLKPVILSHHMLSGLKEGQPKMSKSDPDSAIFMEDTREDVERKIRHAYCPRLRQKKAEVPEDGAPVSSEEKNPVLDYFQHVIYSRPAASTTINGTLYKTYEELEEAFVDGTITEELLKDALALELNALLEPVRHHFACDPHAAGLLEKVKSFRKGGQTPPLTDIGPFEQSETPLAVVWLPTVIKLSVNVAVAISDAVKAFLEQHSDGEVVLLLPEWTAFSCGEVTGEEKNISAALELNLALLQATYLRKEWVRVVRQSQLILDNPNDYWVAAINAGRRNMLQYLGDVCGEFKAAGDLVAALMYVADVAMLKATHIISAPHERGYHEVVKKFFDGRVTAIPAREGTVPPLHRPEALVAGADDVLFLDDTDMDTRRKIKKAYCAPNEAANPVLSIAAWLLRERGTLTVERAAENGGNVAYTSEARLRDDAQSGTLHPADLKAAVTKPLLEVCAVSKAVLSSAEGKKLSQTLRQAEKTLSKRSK
As to the kind of experiment: Trypanosoma cruzi tyrosyl tRNA synthetase (TcYRS) _High Tyrosine SOP. Note: in the data most compounds retested in dose-response had high values. Format: functional. Conditions: 30 µM.

The target in test [8] is T4, Tyrosyl-tRNA synthetase, putative (Trypanosoma cruzi (strain CL Brener)). The experiment in a line: Trypanosoma cruzi tyrosyl tRNA synthetase (TcYRS) SOP. The format is functional. Particulars: 30 µM.
In test [9] the target is Chromo domain-containing protein 1 (Saccharomyces cerevisiae (strain ATCC 204508 / S288c) (Baker's yeast)) (UniProt P32657). The experiment in a line: ScCHD-1 Enzyme Inhibition Assay. Note: in the data most compounds retested in dose-response had high values. The format is functional. Conditions: 30 µM.
Sequence of Chromo domain-containing protein 1 (Saccharomyces cerevisiae (strain ATCC 204508 / S288c) (Baker's yeast)) (P32657 whole entry, the tested form may be a part): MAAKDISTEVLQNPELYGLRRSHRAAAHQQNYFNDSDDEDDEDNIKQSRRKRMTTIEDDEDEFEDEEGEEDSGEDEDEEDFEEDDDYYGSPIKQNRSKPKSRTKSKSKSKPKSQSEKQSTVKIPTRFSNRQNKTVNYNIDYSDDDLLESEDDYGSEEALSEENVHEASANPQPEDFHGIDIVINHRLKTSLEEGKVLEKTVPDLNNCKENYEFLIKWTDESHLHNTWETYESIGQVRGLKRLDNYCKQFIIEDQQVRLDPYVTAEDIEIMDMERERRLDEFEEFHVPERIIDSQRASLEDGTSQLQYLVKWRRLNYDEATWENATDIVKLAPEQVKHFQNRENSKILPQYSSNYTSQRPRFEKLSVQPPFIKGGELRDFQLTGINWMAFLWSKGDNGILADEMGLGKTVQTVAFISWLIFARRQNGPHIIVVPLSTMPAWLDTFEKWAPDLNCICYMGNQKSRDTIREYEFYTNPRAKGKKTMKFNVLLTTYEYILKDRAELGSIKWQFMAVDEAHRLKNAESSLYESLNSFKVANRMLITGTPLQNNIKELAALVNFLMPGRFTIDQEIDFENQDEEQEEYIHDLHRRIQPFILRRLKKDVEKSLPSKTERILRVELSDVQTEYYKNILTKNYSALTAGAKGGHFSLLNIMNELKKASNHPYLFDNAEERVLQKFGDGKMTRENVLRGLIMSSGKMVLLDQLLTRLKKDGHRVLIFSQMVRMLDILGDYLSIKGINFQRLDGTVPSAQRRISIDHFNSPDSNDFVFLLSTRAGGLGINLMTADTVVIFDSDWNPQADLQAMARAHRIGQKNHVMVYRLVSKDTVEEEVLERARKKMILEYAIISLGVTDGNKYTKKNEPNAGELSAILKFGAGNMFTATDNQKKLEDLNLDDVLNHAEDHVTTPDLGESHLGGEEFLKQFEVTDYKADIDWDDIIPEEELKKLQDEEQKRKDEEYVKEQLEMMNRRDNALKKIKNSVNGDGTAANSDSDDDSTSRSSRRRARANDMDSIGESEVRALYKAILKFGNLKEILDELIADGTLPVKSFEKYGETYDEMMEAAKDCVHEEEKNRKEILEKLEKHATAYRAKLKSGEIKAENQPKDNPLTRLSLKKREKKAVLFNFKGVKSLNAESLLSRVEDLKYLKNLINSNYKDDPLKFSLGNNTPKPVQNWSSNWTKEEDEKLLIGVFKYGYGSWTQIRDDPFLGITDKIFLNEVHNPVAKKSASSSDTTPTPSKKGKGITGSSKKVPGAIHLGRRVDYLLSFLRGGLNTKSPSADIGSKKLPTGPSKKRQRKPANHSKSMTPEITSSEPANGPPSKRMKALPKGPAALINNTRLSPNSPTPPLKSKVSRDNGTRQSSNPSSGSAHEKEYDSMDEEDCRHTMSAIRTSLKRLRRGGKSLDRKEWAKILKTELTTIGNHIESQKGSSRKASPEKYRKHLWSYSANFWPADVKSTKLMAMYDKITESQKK

Sequence of Sialic acid-binding Ig-like lectin 9 (Homo sapiens) (Q9Y336 whole entry): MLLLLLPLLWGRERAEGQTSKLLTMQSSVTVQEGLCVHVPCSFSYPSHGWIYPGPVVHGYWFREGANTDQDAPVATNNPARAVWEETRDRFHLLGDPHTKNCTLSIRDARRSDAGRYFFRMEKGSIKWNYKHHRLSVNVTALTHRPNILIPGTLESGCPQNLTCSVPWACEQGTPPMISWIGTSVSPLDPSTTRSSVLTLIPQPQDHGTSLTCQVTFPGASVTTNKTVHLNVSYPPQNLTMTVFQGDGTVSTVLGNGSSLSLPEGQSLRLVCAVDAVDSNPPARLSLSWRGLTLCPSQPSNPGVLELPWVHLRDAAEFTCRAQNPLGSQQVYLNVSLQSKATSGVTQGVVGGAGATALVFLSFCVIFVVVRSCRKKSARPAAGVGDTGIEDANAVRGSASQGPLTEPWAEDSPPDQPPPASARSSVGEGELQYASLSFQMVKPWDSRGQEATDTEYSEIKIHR
Sequence of Protein translocase subunit SecA (Escherichia coli (strain K12)) (P10408 whole entry): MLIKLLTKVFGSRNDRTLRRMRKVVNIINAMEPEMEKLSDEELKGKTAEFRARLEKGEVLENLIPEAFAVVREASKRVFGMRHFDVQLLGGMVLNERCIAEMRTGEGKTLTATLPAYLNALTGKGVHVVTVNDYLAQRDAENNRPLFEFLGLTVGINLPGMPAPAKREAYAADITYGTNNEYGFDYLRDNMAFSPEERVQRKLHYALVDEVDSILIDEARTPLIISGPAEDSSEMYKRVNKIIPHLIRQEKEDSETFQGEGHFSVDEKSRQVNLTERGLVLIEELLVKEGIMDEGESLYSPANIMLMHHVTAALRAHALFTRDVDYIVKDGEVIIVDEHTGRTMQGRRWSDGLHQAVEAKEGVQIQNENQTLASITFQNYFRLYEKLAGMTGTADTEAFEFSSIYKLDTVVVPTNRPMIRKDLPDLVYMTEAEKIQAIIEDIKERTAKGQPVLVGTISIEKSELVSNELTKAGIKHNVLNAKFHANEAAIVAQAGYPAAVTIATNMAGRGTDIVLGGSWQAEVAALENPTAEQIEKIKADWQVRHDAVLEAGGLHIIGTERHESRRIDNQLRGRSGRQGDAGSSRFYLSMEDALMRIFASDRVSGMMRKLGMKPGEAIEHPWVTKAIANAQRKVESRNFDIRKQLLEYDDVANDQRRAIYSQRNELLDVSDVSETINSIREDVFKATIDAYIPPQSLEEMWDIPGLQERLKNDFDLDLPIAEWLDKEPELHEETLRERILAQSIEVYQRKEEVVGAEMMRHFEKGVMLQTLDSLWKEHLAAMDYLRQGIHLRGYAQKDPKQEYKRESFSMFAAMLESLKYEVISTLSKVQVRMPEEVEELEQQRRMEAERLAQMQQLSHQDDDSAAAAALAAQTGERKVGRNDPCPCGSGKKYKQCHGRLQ

Regarding `O=C(NC1CCCC1)NC1CCC(C(=O)N2CCSCC2)CC1` (stereo not drawn), the Percent Effect was -4.05% in test [1]; 2.6% in test [2]; 5.55% in test [3]; 0.598% in test [4]; -5.61% with Trypanosoma cruzi; -2.76% in test [5]. In addition, the Percent Effect in test [6] was 3.33%; in the test filed under Homo sapiens, 23.7%; in [7], 2.15%; in test [8] it was -1.24%; in test [9] it was -0.623%.

On to `Cc1oc(C)c(C(=O)N2CCCN(Cc3cscn3)CC2)c1C`, for which the Percent Effect in test [1] was -6.32%; in test [2], 7.79%; in test [3], 7.44%; in test [4], -1.26%; in the test on Trypanosoma cruzi, -1.47%; in test [5] it was -2.32%. The Percent Effect in [6] was -1.37%; in the test listed under Homo sapiens it was 14.5%; in test [7], 6.67%; in [8], 9.41%; in [9], -15.7%.

As for `CN1CCCN(C[C@@H]2CN(C(=O)CCC3CCCC3)C[C@@H]2CO)CC1`, the Percent Effect in test [1] was -5.09%; in [2] it was 7.79%; in test [3] it was 1.31%; in test [4], 18.7%; with Trypanosoma cruzi it was 4.62%; in [5], -8.28%. Besides, the Percent Effect in [6] is 3.66%; in the test listed under Homo sapiens it was -0.683%; in test [7], 6.45%; in [8], 11.1%; in test [9] it was -3.02%.

Regarding `Cc1nc(N2CCOCC2)nc2c1CN(C(=O)Cc1ccccn1)CC2`, the Percent Effect in test [1] was 1.23%; in test [2], 0%; in test [3], 3.27%; in test [4], 5.25%; with Trypanosoma cruzi it was 0.688%; in test [5], 4.14%. Besides, the Percent Effect is 2.66% in test [6]; -4.9% in the test filed under Homo sapiens; 3.23% in test [7]; -1.24% in test [8]; 0.916% in test [9].

In the case of `NC(=O)c1ccc(NC(=O)CCN2CCCC(N3CCCC3)C2)cc1` (stereo not drawn), the Percent Effect is -9.36% in [1]; 13.5% in test [2]; -4.04% in test [3]; 16.5% in test [4]; 8.98% in the test on Trypanosoma cruzi; 22.5% in [5]. Further, the Percent Effect in test [6] is 9.38%; in the test listed under Homo sapiens, 19.4%; in [7] it was 9.9%; in test [8] it was 15.8%; in test [9], -5.57%.

On to `CCCS(=O)(=O)Nc1ccc2c(c1)OCC(C)(C)C(=O)N2C`, for which the Percent Effect in test [1] was -0.588%; in [2] it was 11%; in [3], -6.5%; in [4] it was 1.41%; in the test with Trypanosoma cruzi, -5.09%; in test [5] it was -2.27%. For the same compound, the Percent Effect is 12.6% in test [6]; 8.18% in the test filed under Homo sapiens; 2.15% in test [7]; 10% in [8]; -5.87% in test [9].

In the case of `COCC1CN(Cc2cc(C)on2)Cc2cn(C)nc21` (stereo not drawn), the Percent Effect in test [1] was -1.68%; in [2] it was 8%; in [3], 1.48%; in test [4], 12.2%; with Trypanosoma cruzi it was -0.965%; in test [5], -24.2%. Besides, the Percent Effect in test [6] is 9.06%; in the test filed under Homo sapiens, -11%; in test [7] it was 6.25%; in test [8] it was 10%; in test [9], -4.54%.

In the case of `CCN(Cc1ccc2c(c1)OCO2)C(=O)NC(C)Cn1cccn1` (stereo not drawn), the Percent Effect in test [1] is -2.99%; in test [2] it was 20.8%; in [3], 2.96%; in [4], -4.68%; in the test with Trypanosoma cruzi, -5.43%; in [5], 1.42%. In addition, the Percent Effect is 8.78% in test [6]; 5.38% in the test filed under Homo sapiens; 4.85% in test [7]; 14.6% in test [8]; -8.47% in test [9].
